Measured values reported in PubChem BioAssay.
Active and inactive are the calls of the source.

Experiment: small-molecule microarray binders of probe aXIP, primary screen, biochemical, NeuroSMM set, 635/667 nm fluorescence (AID 1119);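 also: probe is the protein aXip251-270 applied at 1 µg/mL to compound-printed slides; binding of probe to printed compounds measured as 667 nm fluorescence plus signal to noise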
Details: higher = more signal, called active from +8 up or from −8 down

| SMILES | composite Z-score |
| --- | --- |
| CC(C)(C)N1C(=O)[C@H]2[C@H]3[C@H](O)[C@H](O)CC(=NOCc4ccccc4)[C@@H]3CC[C@H]2C1=O | 0.588 (inactive) |
| COC(=O)[C@@]1(Cc2ccccc2)[C@H]2c3cc(C(=O)N4CCCC4)n(Cc4ccccn4)c3C[C@H]2CN1C(=O)c1ccccc1 | 0.193 (inactive) |
| C[C@@H](c1ccccc1)N1C(=O)[C@H]2[C@H]3[C@H](O)[C@H](O)CC(=NOC[C@@H](O)COCc4ccco4)[C@@H]3CC[C@H]2C1=O | 0.528 (inactive) |
| COc1ccc(O[C@H]2C=C[C@@H](c3ccccc3)O[C@@H]2COC(=O)CCC(C)=NOCC[C@@H]2C=C[C@H](OC(C)=O)[C@@H](COC(C)=O)O2)cc1 | 0.806 (inactive) |
| O=C1[C@H]2[C@H]3[C@H](O)[C@H](O)CC(=NOC[C@@H](O)COCc4ccco4)[C@H]3CC[C@H]2C(=O)N1c1cccc(Oc2ccccc2)c1 | -0.705 (inactive) |
| COC(=O)CC=C[C@@H](C)[C@@H](C=NO[C@@H](C)c1cc(-c2c(C)cc(C)cc2C)no1)OC | -0.483 (inactive) |
| COc1ccc(COC(=O)NN=C2C[C@@H](O)[C@@H](O)[C@@H]3[C@@H]4C(=O)N(Cc5ccc6c(c5)OCO6)C(=O)[C@@H]4CC[C@@H]23)cc1 | -0.463 (inactive) |
| C[C@@H]1CCC2C(=O)N(Cc3ccccc3)C[C@@H](O)CN2[C@H]1c1ccc(Br)cc1 (some centres undefined) | 0.0923 (inactive) |

Experiment: small-molecule binders of probe aNOTCH3, primary screen, biochemical, small-molecule microarray, 635/667 nm fluorescence (AID 1120);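 also: probe is a biotin-tagged antibody raised against NOTCH3 rather than NOTCH3 protein; score merges spot fluorescence near 667 nm with spot signal to noise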
Details: higher = more signal

| SMILES | composite z-score |
| --- | --- |
| COC(=O)[C@H](C)NC(=O)CCC1CC(OC(=O)NCCc2ccc(F)cc2)CC2(CCCC(COC(=O)NCCc3ccc(Cl)cc3)O2)O1 (some centres undefined) | 0.0573 |
| C=COC[C@H]1CN2[C@@H](CC[C@@H](C)[C@@H]2c2ccc(Br)cc2)C(=O)O1 | 0.0999 |
| CN1C(=O)C2C=CC(C(O)c3ccc(Br)cc3)N(N(c3ccccc3)c3ccccc3)C2C1=O (centres undefined) | -0.0003 |
| COC(=O)[C@H](C)NC(=O)[C@@H](C)CO | -0.105 |
| O=C1[C@H]2[C@H]3[C@H](O)[C@H](O)CC(=NOCc4ccccc4)[C@@H]3CC[C@H]2C(=O)N1Cc1ccccc1 | -0.0043 |
| CC(C)[C@@H](OCc1ccccc1)[C@H](C)C=NOC[C@@H](C)[C@H](OCc1ccccc1)C(C)C | -0.0111 |
| CCOC(=O)[C@H](Cc1ccccc1)NC(=O)CCC1CC(OC(=O)NCc2ccc3c(c2)OCO3)CC2(CCCC(COC(=O)NCC3CCCCC3)O2)O1 (some centres undefined) | 0.0525 |
| COC(=O)[C@@H]1CC[C@H](C)[C@@H](c2ccc(C)cc2)N1C(=O)c1ccc(C=NOC[C@@H](O)COCc2ccco2)cc1 | -0.0077 |
| Cc1cc2c(nc1C)CCCN2CC(O)CN1CCN(C)CC1 (centres undefined) | -0.0636 |
| C=C(CCCC)C(=O)CC[C@@H](OC(C)=O)c1cccc(OCCO)c1 | -0.0933 |
| CCOC(=O)[C@H](Cc1ccccc1)NC(=O)CCC1CC(OC(=O)NCc2ccc3c(c2)OCO3)CC2(CCCC(COC(=O)NCC(c3ccccc3)c3ccccc3)O2)O1 (some centres undefined) | 0.17 |
| C#CCCCON=C1C[C@@H](O)[C@@H](O)[C@@H]2[C@@H]3C(=O)N(c4cccc(Oc5ccccc5)c4)C(=O)[C@@H]3CC[C@@H]12 | -0.0311 |
| CC(C)CON=C1C[C@@H](O)[C@@H](O)[C@@H]2[C@@H]3C(=O)N(C[C@@H]4CCCO4)C(=O)[C@@H]3CC[C@H]12 | -0.101 |
| CCN1C(=O)[C@H]2[C@H]3[C@H](O)[C@H](O)CC(=NO[C@@H]4O[C@H](CO)[C@@H](O)[C@H](O)[C@H]4O)[C@@H]3CC[C@H]2C1=O | -0.213 |
| COc1ccc(-c2ccc3c(n2)CCCN3CC(O)CN2CCCc3nc(C)c(C)cc32)cc1 (centres undefined) | 0.713 |
| CO[C@H]1O[C@H](CO)[C@@H](OC(=O)Nc2ccc3c(c2)OCO3)[C@H](OC(=O)Nc2ccccc2-c2ccccc2)[C@@H]1OC(=O)Nc1ccccc1-c1ccccc1 | 0.276 |
| COC(=O)CC1OC1[C@H](C)[C@@H](OC)C(C)C (some centres undefined) | -0.0647 |
| CO[C@@H]1COC(=O)CC=C[C@@H](C)[C@@H]2C=C[C@H](O)[C@@H](COC(=O)[C@H](C)NC(=O)CC=C[C@H]1C)O2 | -0.0328 |
| N#Cc1ccc(NN2C(C(O)c3cc(C(F)(F)F)cc(C(F)(F)F)c3)C=CC3C(=O)N(c4ccccc4)C(=O)C32)cc1 (centres undefined) | 0.425 |
| CCOC(=O)NN=C1C[C@@H](O)[C@@H](O)[C@@H]2[C@@H]3C(=O)N(C[C@@H]4CCCO4)C(=O)[C@@H]3CC[C@@H]12 | 0.0927 |
| COCCOC(=O)N1C(=O)[C@@]2(c3cc(C#CC4(O)CCCCCC4)ccc31)[C@H](C(=O)N1CCN(c3ncccn3)CC1)[C@H]1C(=O)O[C@H](c3ccccc3)[C@H](c3ccccc3)N1[C@@H]2c1ccc(OCCO)cc1 | 0.178 |
